Measurements published in PubChem BioAssay AID624125 (The Scripps Research Institute Molecular Screening Center, 2012).
In all, about 360,000 compounds went through this assay and about 2,600 (0.72%) were called active. Shown is part of a subset that was picked to be rich in actives. A number with no mark means an inactive call.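 How the source made its calls: active means inhibition above its plate's cutoff, the mean inhibition of sample wells plus 3 SD (cut at about 27% in these data); inactive means the rest.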

These compounds were tested against Muscarinic acetylcholine receptor M4 (Homo sapiens) (UniProt P08173) (assay: human M4 muscarinic receptor antagonists, primary screen, CHO cells, Fluo-8 calcium fluorescence (AID 624125;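 further: 0% = acetylcholine EC80 with DMSO and 100% = DMSO without agonist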)). Settings: CHO-hM4 cells, ACh EC80, Fluo-8 calcium fluorescence; at 3 µM; stronger effect = higher value.
Chain of Muscarinic acetylcholine receptor M4 (Homo sapiens) (P08173 whole entry, looked up): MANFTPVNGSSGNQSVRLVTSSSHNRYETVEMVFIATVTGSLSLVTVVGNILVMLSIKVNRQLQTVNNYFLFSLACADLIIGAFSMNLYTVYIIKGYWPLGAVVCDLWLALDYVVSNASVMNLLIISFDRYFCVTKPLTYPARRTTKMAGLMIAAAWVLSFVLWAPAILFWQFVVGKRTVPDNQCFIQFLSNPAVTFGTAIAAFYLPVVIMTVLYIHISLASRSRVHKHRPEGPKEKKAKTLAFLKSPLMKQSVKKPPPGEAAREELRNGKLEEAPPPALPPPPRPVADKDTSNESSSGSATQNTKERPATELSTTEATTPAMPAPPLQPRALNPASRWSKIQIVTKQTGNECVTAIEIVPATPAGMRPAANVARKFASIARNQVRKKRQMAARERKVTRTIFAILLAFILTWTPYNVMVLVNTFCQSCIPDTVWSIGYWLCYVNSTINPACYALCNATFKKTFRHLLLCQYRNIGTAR

Row | Compound | inhibition
1 | CN(Cc1nc(-c2cnccn2)no1)Cc1n[nH]c2c1CCCCC2 | 37.3% (active)
2 | COc1cccc(CNC(=O)CCC2CCCN(C(=O)c3cc(C)[nH]n3)C2)c1 (stereo unspecified) | -0.4%
3 | CCOc1ccc(S(=O)(=O)N(CC(=O)NCC(F)(F)F)Cc2ccco2)cc1 | -2.55%
4 | CCOCCCN1C(=O)CN(C2CCCCC2)C(=O)C1c1ccc(OCC)c(OC)c1 (stereo unspecified) | 5.54%
5 | Cc1ccc(C(=O)NCC(=O)OCc2nnc(-c3ccccc3)o2)cc1 | 8.37%
6 | COc1ccc(S(=O)(=O)N2CCN(c3cnccn3)CC2)cc1 | 5.44%
7 | COc1ccc(C(=O)O)cc1S(=O)(=O)NCc1cccnc1 | -5.56%
8 | O=C(CN1CCc2ccccc21)NC(c1ccccc1)c1ccccc1 | -1.96%
9 | Cc1ccc(C(=O)NCC(c2cccs2)N(C)C)cc1S(=O)(=O)N1CCOCC1 (stereo unspecified) | 8.72%
10 | Cc1cccc(C)c1NC(=O)C(c1cccc2ccccc12)n1c(=O)c(-c2ccco2)nc2ccccc21 (stereo unspecified) | -2.98%
11 | CC(C)C(NS(=O)(=O)c1cccs1)C(=O)Nc1nc(C(C)(C)C)cs1 (stereo unspecified) | -1.31%
12 | O=C(COc1ccc(S(=O)(=O)NCc2ccccc2)cc1)N1CCOCC1 | 4.93%
13 | Cc1ccc2c(C)c(C(=O)N(C)Cc3ccncn3)oc2c1C | -3%
14 | CCCCN(CCCC)CCC(O)c1cc2c(Cl)cc(Cl)cc2c2cc(C(F)(F)F)ccc12 (stereo unspecified) | -6.99%
15 | Cc1cccc(-n2c(O)c(C=Nc3ccccc3N)c(=O)[nH]c2=O)c1 | 4.12%
16 | CCOC(=O)N(Cc1ccccc1)C1CC1 | 2.24%
17 | C=CCNC(=S)/N=c1/ccccn1Cc1ccccc1 | 11.8%
18 | CCCNC(=O)C[C@@H]1CC[C@@H]2[C@H](COC[C@H](O)CN2C(=O)c2cc(Cl)cc(Cl)c2)O1 | 2.23%
19 | CN(C)CCOC(=O)C(c1ccccc1)C1(O)CCCC1 (stereo unspecified) | 98% (active)
20 | CC(NCCO)C(=O)C12CC3CC(CC(C3)C1)C2 (stereo unspecified) | 2.3%
21 | COc1ccc(CCN2C(=O)N(c3ccc(OC)cc3)C(=O)C2CC(=O)Nc2ccc(OC)cc2)cc1 (stereo unspecified) | -16.8%

Row | Compound | inhibition
22 | Nc1cc2c(cc1Br)-c1ccc(F)cc1C2=O | -3.7%
23 | CC(C)CCN1C(=O)c2ccc(C(=O)Nc3cccc(S(N)(=O)=O)c3)cc2C1=O | 4.89%
24 | O=C(CSc1nc2ccccc2o1)N1c2ccccc2Sc2ccc(Cl)cc21 | -3.42%
25 | CC(C)CCNC(=O)c1[nH]c(C(F)(F)F)nc1-c1ccccc1 | 2.39%
26 | O=C(Nc1ccc2c(c1)OCCO2)C(C1CC1)N1CCC(Cc2ccccc2)CC1 (stereo unspecified) | 28.2% (active)
27 | COCCn1c(C)cc(C(=O)CN2c3cccc4cccc(c34)S2(=O)=O)c1C | -7.15%
28 | COc1ccc(C(=O)OCC(=O)NCC2CCCO2)cc1[N+](=O)[O-] (stereo unspecified) | -10.6%
29 | CCN(CC(=O)Nc1ccc(NC(C)=O)cc1)C(=O)C1CC(=O)N(Cc2ccc(C)cc2)C1 (stereo unspecified) | -10%
30 | O=C1c2ccccc2C(=O)N1CCC(c1ccccc1)c1ccco1 (stereo unspecified) | 35.6% (active)
31 | Cc1cc(=O)[nH]c(N/N=C/c2ccc3c(c2)OCCO3)n1 | 29.5% (active)
32 | CN(CCc1ccccn1)C(=O)c1ccc(OC2CCN(Cc3ccccn3)CC2)cc1 | 10.3%
33 | C=CCOC(=O)C1=C(C)N=C2SCCC(=O)N2C1/C=C/c1ccccc1OC (stereo unspecified) | 1.49%
34 | COc1ccc(C(O)(C2CCCCC2)C(CN2CCCC2)c2ccccc2)cc1 (stereo unspecified) | 5.79%
35 | Cc1ccc2c(c1)N(CC(=O)N(Cc1ccccn1)Cc1ccco1)C(=O)C(C(C)C)O2 (stereo unspecified) | -6.51%
36 | COc1ccc2[nH]c3c(C)c4cc[n+](C)cc4c(C)c3c2c1 | 1.89%
37 | CN1CCC[C@@H]1CCO[C@](C)(c1ccccc1)c1ccc(Cl)cc1 | 97.7% (active)
38 | CCN1CCN(c2ccc(S(=O)(=O)N3CCCCC3)cc2NC(=O)c2cccc(NC(C)=O)c2)CC1 | -6.66%
39 | Cn1c(CCC(=O)Nc2ccccc2F)nnc1SCC(=O)Nc1ccccc1Cl | -10.1%
40 | COc1ccc(N2CC(C(=O)NCCN3C(=O)S/C(=C\c4cccnc4)C3=O)CC2=O)c(OC)c1 (stereo unspecified) | -13.5%
41 | COc1ccccc1CNC(=O)c1ccc(Cl)c(S(=O)(=O)N2CCCC2)c1 | -5.41%
42 | O=C(c1cc(COc2c(F)cccc2F)on1)N1CCSCC1 | 8.34%

Row | Compound | inhibition
43 | Cc1cc(NS(=O)(=O)c2ccc(NC(=S)NC(=O)c3ccc(F)cc3Cl)cc2)no1 | 9.04%
44 | OCCC1CN(Cc2ccc3nsnc3c2)CCN1C1CCCCC1 (stereo unspecified) | 26.8% (active)
45 | CCOC(=O)C1C(C)C(C(C)(C)C)N(S(=O)(=O)c2ccc(C)cc2)C1c1ccccc1 (stereo unspecified) | 37.7% (active)
46 | N=c1c2c3c(sc2ncn1CCCN1CCOCC1)CCCCC3 | 10.8%
47 | Cc1ccc(S(=O)(=O)N2CCCC2C(=O)OCc2nc3sc(C)c(C)c3c(=O)[nH]2)cc1 (stereo unspecified) | -8.5%
48 | Cc1ccc2[nH]cc(CCCN3C(=O)c4ccccc4C3=O)c2c1 | -6.81%
49 | CC(C)(C)N(CC#CCC(O)(c1ccccc1)C1CCCC1)CCO (stereo unspecified) | 31.3% (active)
50 | c1ccc2cc3[nH]c(CN4CCCCC4)nc3cc2c1 | -0.37%
51 | CN(C(=O)CSc1nnc(-c2ccc(C(C)(C)C)cc2)n1C)C1CCS(=O)(=O)C1 (stereo unspecified) | 0.43%
52 | CCOC(=O)N1CCN(C(=O)c2cn(C)c3ccc(S(=O)(=O)N4CCCC4)cc3c2=O)CC1 | 58.7% (active)
53 | CN(C)CC/C=C1\c2ccccc2CSc2ccccc21 | 83% (active)
54 | COc1ccccc1C1SCCN1C(=O)c1ccc([N+](=O)[O-])cc1 (stereo unspecified) | 57% (active)
55 | O=C1CCCc2nn(-c3ccccc3)nc21 | 2.29%
56 | COC(=O)/C(=C1\Oc2ccc(C(C)(C)C)cc2S1)C(F)(F)F | -0.07%
57 | CCc1cc(C(c2ccccc2OC)N2CCOCC2)c(NC(=O)c2ccccc2)s1 (stereo unspecified) | -6.12%
58 | O=C(O)CC12CC3CC(C1)CC(n1ncc(NCc4ccc(F)cc4)c(Cl)c1=O)(C3)C2 | 4.05%
59 | CCOC(=O)N1CCN(C(=O)c2ccc3c(c2)N(Cc2ccc(C)cc2)CCS3)CC1 | -7.97%
60 | CCCCCCn1c(=O)n2n(c1=O)C[C@]1(OC(=O)NCc3ccc(OC)c(OC)c3)CN(S(=O)(=O)c3ccc(C)cc3)C[C@]1(O)C2 | -8.79%
61 | Cc1ccc(C)c(NC(=O)C(OC(=O)c2ccc(C)s2)c2ccccc2)c1 (stereo unspecified) | -13.1%
